# Results reported in PubChem BioAssay.
# Several values for one entry are separate records, joined by “and”; a condition that tells them apart may be missing. Equal values may be shown once. Results filed as inconclusive are left out. Activity calls are given as the source filed them.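 Rule for the calls, unless noted: active = normalized viability below 100% at a tested concentration; inactive = the rest.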
# Experiments:
# [1] = growth inhibition of DIPG glioma cells, dose response, cell-based, SU-DIPG-XVII, MIPE5.0, CellTiter-Glo, qHTS (AID 1347060; cut-off not given, nearly all actives have AC50 up to about 26 µM;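 for AC50: cells exposed to compound for 48 hours before viability readout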); details: SU-DIPG-XVII viability, CellTiter-Glo ATP luminescence
# [2] = growth inhibition of DIPG glioma cells, dose response, cell-based, SU-DIPG-XIII, MIPE4.0, CellTiter-Glo, qHTS (AID 1347061; cut-off not given, nearly all actives have AC50 up to about 37 µM;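 note: cells exposed to compound for 48 hours before readout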); details: SU-DIPG-XIII viability, CellTiter-Glo ATP luminescence
# [3] = growth inhibition of DIPG glioma cells, dose response, cell-based, JHH-DIPG-1, MIPE4.0, CellTiter-Glo, qHTS (AID 1347062; cut-off not given, nearly all actives have AC50 up to about 27 µM;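 for AC50: cells exposed to compound for two days before readout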); details: JHH-DIPG-1 viability, CellTiter-Glo ATP luminescence
# [4] = growth inhibition of DIPG glioma cells, dose response, cell-based, SU-DIPG-IV, MIPE4.0, CellTiter-Glo, qHTS (AID 1347063; cut-off not given, nearly all actives have AC50 up to about 30 µM;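 note: compound exposure lasted 48 hours before the viability readout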); details: SU-DIPG-IV viability, CellTiter-Glo ATP luminescence
# [5] = viability loss in pontine glioma line – cell-based, SU-DIPG-XXV, MIPE5.0, CellTiter-Glo, qHTS, dose response (AID 1347065; cut-off not given, nearly all actives have AC50 up to about 26 µM;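 note: cells exposed to compound for 48 hours before ATP readout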); details: CellTiter-Glo ATP luminescence
# [6] = SU-DIPG-VI glioma cell viability, MIPE4.0 library, CellTiter-Glo luminescence, qHTS (AID 1347066; cut-off not given, nearly all actives have AC50 up to about 30 µM;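 note: cells exposed to compound for 48 hours before readout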); details: CellTiter-Glo ATP luminescence
# [7] = JHH-DIPG-1 glioma cell viability, MIPE5.0 library, CellTiter-Glo luminescence, qHTS (AID 1347067; cut-off not given, nearly all actives have AC50 up to about 26 µM;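 note: cells exposed to compound for 48 hours before readout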); details: JHH-DIPG-1 glioma viability, CellTiter-Glo ATP luminescence
# [8] = modifiers of HSF1 nuclear foci, imaging, Selleck Cancer Library (AID 1347162; in the data active = plate-normalised HSF1 focus index below about 0.46); details: human cells, at 10 µM; SSMD: measured here: HSF1 foci SSMD mean; cell count: measured here: cell number; plate-normalised HSF1 focus index: stronger effect = lower value
# [9] = SU-DIPG-XXV glioma cell viability, MIPE5.0 library, qHTS (AID 1347068; cut-off not given, nearly all actives have IC50 up to about 30 µM)
# [10] = sensitizers of A549 cells to miR-34 induction, primary screen, imaging, A549 dox-inducible miR-34, nuclei and caspase counts (AID 1347080;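 active = compounds whose cell count with miR-34 switched on is under 0.7 times the count with it off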); details: A549 miR-34 inducible, Hoechst nuclei count, 48 h
# [11] = survival rescue of mitochondrial mutant cells in low glucose, primary screen, MELAS cybrids, Rieske KO mouse fibroblasts, CellTiter-Glo (AID 1508586;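 active = mean z-score across replicates of 1.96 or higher in either the MELAS or the Rieske mutant cell line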;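 note: z relative to plate mean and SD of compound and empty wells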)
# [12] = ovarian cancer cell viability with rucaparib, profiling panel, oncology-focused library, rucaparib conditional (AID 1508598); details: patient-derived ovarian cancer cells, CellTiter-Glo viability, 144 h, stronger effect = lower value
# [13] = stronger effect = lower value, cell number ratio, induced over uninduced
# [14] = measured here: relative caspase fold change +Dox/-Dox
# [15] = measured here: total cells with miR-34 induction, stronger effect = lower value
# [16] = measured here: total cells without miR-34 induction
# [17] = MELAS cybrid survival, CellTiter-Glo 48 h, stronger effect = higher value
# [18] = Rieske KO mouse fibroblast survival, CellTiter-Glo 72 h
compound,measurement,setting,value
COc1ccc(C2CC(c3ccccc3)=NN2c2ccc(S(N)(=O)=O)cc2)cc1 (stereo unspecified),outcome,[1],inactive
same,outcome,[2],inactive
same,AC50,[3],4.69 µM (active)
same,AC50,[4],16.6 µM (active)
same,outcome,[5],inactive
same,outcome,[6],inactive
same,outcome,[7],inactive
same,SSMD,[8],2.07
same,cell count,[8],7280
same,plate-normalised HSF1 focus index,[8],1.13 (inactive)
COc1ccc(OC)c(-c2nnc3ccc(-c4ccc(OC)c(O[C@@H]5CCOC5)c4)nn23)c1,AC50,[1],2.95 µM (active)
same,AC50,[2],26.4 µM (active)
same,AC50,[3],7.43 µM (active)
same,AC50,[4],14.8 µM (active)
same,AC50,[5],2.63 µM (active)
same,AC50,[6],11.8 µM (active)
C1Cc2[nH]nc(-c3nn[nH]n3)c2C1,outcome,[1],inactive
same,outcome,[2],inactive
same,outcome,[3],inactive
same,outcome,[4],inactive
same,outcome,[5],inactive
same,outcome,[6],inactive
same,outcome,[7],inactive
same,outcome,[9],inactive
C=C(c1ccc(C(=O)O)cc1)c1cc2c(cc1C)C(C)(C)CCC2(C)C,AC50,[1],23.5 µM (active)
same,outcome,[2],inactive
same,outcome,[3],inactive
same,outcome,[4],inactive
same,AC50,[5],0.118 µM (active)
same,outcome,[6],inactive
same,outcome,[9],inactive
same,fold change,[10]; [13],0.951 (inactive) and 0.85 (inactive)
same,fold change,[10]; [14],1.39 and 1.44
same,cell count,[10]; [15],6410 and 6330
same,cell count,[10]; [16],6740 and 7440
same,z-score,[11]; [17],0.149 (inactive) and 0.79 (inactive)
same,z-score,[11]; [18],0.712 and -0.251
same,viability,"[12]; at 0.000305 µM, OCI-C5x cells, with rucaparib 10 µM, 100% = cells with rucaparib alone",115% (inactive)
same,viability,"[12]; at 0.000305 µM, OCI-C5x cells, without rucaparib",109% (inactive)
same,viability,"[12]; at 0.000305 µM, OCI-P5x cells, with rucaparib 20 µM, 100% = cells with rucaparib alone",90.9% (active)
same,viability,"[12]; at 0.000305 µM, OCI-P5x cells, without rucaparib",106% (inactive)
same,viability,"[12]; at 0.00122 µM, OCI-C5x cells, with rucaparib 10 µM, 100% = cells with rucaparib alone",116% (inactive)
same,viability,"[12]; at 0.00122 µM, OCI-C5x cells, without rucaparib",109% (inactive)
same,viability,"[12]; at 0.00122 µM, OCI-P5x cells, with rucaparib 20 µM, 100% = cells with rucaparib alone",96% (active)
same,viability,"[12]; at 0.00122 µM, OCI-P5x cells, without rucaparib",111% (inactive)
same,viability,"[12]; at 0.00488 µM, OCI-C5x cells, with rucaparib 10 µM, 100% = cells with rucaparib alone",112% (inactive)
same,viability,"[12]; at 0.00488 µM, OCI-C5x cells, without rucaparib",120% (inactive)
same,viability,"[12]; at 0.00488 µM, OCI-P5x cells, with rucaparib 20 µM, 100% = cells with rucaparib alone",108% (inactive)
same,viability,"[12]; at 0.00488 µM, OCI-P5x cells, without rucaparib",120% (inactive)
same,viability,"[12]; at 0.0195 µM, OCI-C5x cells, with rucaparib 10 µM, 100% = cells with rucaparib alone",108% (inactive)
same,viability,"[12]; at 0.0195 µM, OCI-C5x cells, without rucaparib",119% (inactive)
same,viability,"[12]; at 0.0195 µM, OCI-P5x cells, with rucaparib 20 µM, 100% = cells with rucaparib alone",113% (inactive)
same,viability,"[12]; at 0.0195 µM, OCI-P5x cells, without rucaparib",124% (inactive)
same,viability,"[12]; at 0.0781 µM, OCI-C5x cells, with rucaparib 10 µM, 100% = cells with rucaparib alone",106% (inactive)
same,viability,"[12]; at 0.0781 µM, OCI-C5x cells, without rucaparib",106% (inactive)
same,viability,"[12]; at 0.0781 µM, OCI-P5x cells, with rucaparib 20 µM, 100% = cells with rucaparib alone",112% (inactive)
same,viability,"[12]; at 0.0781 µM, OCI-P5x cells, without rucaparib",125% (inactive)
same,viability,"[12]; at 0.313 µM, OCI-C5x cells, with rucaparib 10 µM, 100% = cells with rucaparib alone",103% (inactive)
same,viability,"[12]; at 0.313 µM, OCI-C5x cells, without rucaparib",122% (inactive)
same,viability,"[12]; at 0.313 µM, OCI-P5x cells, with rucaparib 20 µM, 100% = cells with rucaparib alone",115% (inactive)
same,viability,"[12]; at 0.313 µM, OCI-P5x cells, without rucaparib",130% (inactive)
same,viability,"[12]; at 1.25 µM, OCI-C5x cells, with rucaparib 10 µM, 100% = cells with rucaparib alone",98% (active)
same,viability,"[12]; at 1.25 µM, OCI-C5x cells, without rucaparib",122% (inactive)
same,viability,"[12]; at 1.25 µM, OCI-P5x cells, with rucaparib 20 µM, 100% = cells with rucaparib alone",117% (inactive)
same,viability,"[12]; at 1.25 µM, OCI-P5x cells, without rucaparib",126% (inactive)
same,viability,"[12]; at 5 µM, OCI-C5x cells, with rucaparib 10 µM, 100% = cells with rucaparib alone",101% (inactive)
same,viability,"[12]; at 5 µM, OCI-C5x cells, without rucaparib",128% (inactive)
same,viability,"[12]; at 5 µM, OCI-P5x cells, with rucaparib 20 µM, 100% = cells with rucaparib alone",116% (inactive)
same,viability,"[12]; at 5 µM, OCI-P5x cells, without rucaparib",125% (inactive)
CCNC(=O)CCC/C=C\C[C@@H]1[C@@H](/C=C/C(O)CCc2ccccc2)[C@@H](O)C[C@@H]1O (stereo partly specified),outcome,[1],inactive
same,outcome,[2],inactive
same,outcome,[3],inactive
same,outcome,[4],inactive
same,outcome,[5],inactive
same,outcome,[6],inactive
same,outcome,[7],inactive
same,outcome,[9],inactive
Cc1cc(Nc2ncnc3ccc(-c4ccc(CNCCS(C)(=O)=O)o4)cc23)ccc1Oc1ccn2ncnc2c1,AC50,[1],23.5 µM (active)
same,AC50,[2],23.5 µM (active)
same,AC50,[3],18.7 µM (active)
same,AC50,[4],14.8 µM (active)
same,AC50,[5],16.6 µM (active)
same,AC50,[6],16.6 µM (active)
same,AC50,[7],20.9 µM (active)
same,outcome,[9],inactive
same,fold change,[10]; [13],0.962 (inactive)
same,fold change,[10]; [14],1.06
same,cell count,[10]; [15],7890
same,cell count,[10]; [16],8200
same,z-score,[11]; [17],1.86 (inactive)
same,z-score,[11]; [18],-0.462
